The text below walks through data of PubChem BioAssay.

Activity calls are given as the source filed them.
Also: test concentration not given here.

One assay in a line: basal MM1S mitochondrial membrane potential changes, profiling panel, cell-based, JC-1 fluorescence, 24 h, 100 nL compound (AID 1170). Conditions: higher = more signal.
Compound `COc1cc2c(cc1O)C(c1cccs1)N(C)CC2` (centres undefined) came in with a z-score of -1.06. Same read-out and setting: as for `C=CC[C@]1(C(=O)NCc2ccccc2)N=C(c2ccc(OCCCO)cc2)O[C@H]1c1ccccc1N=[N+]=[N-]`, the figure is 0.0422. For `O=C(c1ccccc1)N1Cc2ccccc2C[C@@]2(COC(c3ccc(OCCCO)cc3)=N2)C1=O`, the z-score is 0.392. On to `C=C[C@H](C)[C@@H](OC(=O)Nc1ccc(OC)cc1)c1ccc(O)c2ccccc12`, for which the z-score is -1.94.

`CCC(CC)C(O)C1C=CC2C(=O)NC(=O)C2N1Nc1ccc(Cl)cc1Cl` (centres undefined) returned a z-score of -0.246. The compound `COc1ccc(C#Cc2ccc3c(c2)[C@]2(C(=O)N3)[C@H](c3ccccc3OCCO)N3[C@H](c4ccccc4)[C@H](c4ccccc4)OC(=O)[C@H]3[C@@H]2C(=O)Nc2nc3ccccc3s2)cc1` showed a z-score of -1.28. The compound `O=C(CS)NCCCCCCNC(=O)[C@@H]1C[C@@H]2C(=O)N[C@@H](Cc3ccccc3)C(=O)N2[C@@H]1c1cccc(OCCO)c1` showed a z-score of -0.143. `CC(C)N1C(=O)c2ccccc2[C@](C)(C(=O)NCCN2CCOCC2)[C@@H]1c1ccc(CO)cc1` showed a z-score of -0.0545. On the same count and under the same terms, as for `CCCC=C(CCC)[C@@H](NC(=O)c1cccs1)c1ccc(C(F)(F)F)cc1`, the figure is -1.71.

As to `C[N+](C)(C)CCCCNC(=O)[C@@H]1C[C@@H]2C(=O)N[C@@H](Cc3ccccc3)C(=O)N2[C@@H]1c1cccc(OCCO)c1`, the z-score was -0.493.

The compound `Cc1ccc(S[C@]2(C(=O)NC3CC3)CC(=O)N(Cc3ccccc3)[C@@H]2c2ccc(CO)cc2I)cc1` displayed a z-score of -1.26. In turn, `CCOC(=O)C1=C[C@@H](C(C)(C)C)N(S(=O)(=O)c2ccc(C)cc2)[C@H]1c1ccc(F)cc1` returned a z-score of -0.781.

Consider `COc1ccc(C(O)C2C=CC3C(=O)N(Cc4ccccc4)C(=O)C3N2n2cnnc2)cc1OCc1ccccc1` (centres undefined), for which the z-score was -0.882.

For the compound `CC1CC/C=C\[C@H]2OC34C=CCN(C(C)(C)C)C(=O)[C@H]3N(CCO)C(=O)[C@@H]4C2C(=O)O1` (some centres undefined), the z-score is 0.927.

The next assay is described as follows: A549 lung cancer cell viability effects, profiling panel, resazurin fluorescence, 24 h, PK04 Diversity Set (AID 1171). Conditions: higher = more signal, called active from +8 up or from −8 down.
Consider `CC(=O)NCCCC[C@@H]1NC(=O)[C@@H]2C[C@H](C(=O)NCCCCCNC(=O)CS)[C@H](c3cccc(OCCO)c3)N2C1=O`, for which the z-score is 0.131 (inactive).

Turning to `COc1ccccc1CN1C(=O)c2ccccc2[C@@]2(Cc3ccccc3N(CC(C)C)C2=O)[C@@H]1c1ccc(CO)cc1`, the z-score is -1.03 (inactive). With `CC(CO)N1C(=O)[C@@H]2C3C(=O)OCCC/C=C\[C@H]3OC23C=CCN(C(C)(C)C)C(=O)[C@@H]13` (some centres undefined), the z-score was -0.717 (inactive). As for `CC1(C)[C@@H]2CC(C(O)C3C=CC4C(=O)N(Cc5ccccc5)C(=O)C4N3n3cnnc3)=C[C@H]1C2` (some centres undefined), the z-score is 1.18 (inactive).

On to `O=C1C[C@@](C(=O)NC2CC2)(c2ccc([N+](=O)[O-])cc2)[C@@H](c2ccc(CO)cc2I)N1C1CCCCC1`, for which the z-score is 0.0067 (inactive). On the same count and under the same terms, as for `NC(=O)NCC#Cc1ccc2c(c1)[C@]1(C(=O)N2)[C@H](C(=O)Nc2nc3ccccc3s2)[C@H]2C(=O)O[C@H](c3ccccc3)[C@H](c3ccccc3)N2[C@@H]1c1ccccc1OCCO`, the figure is 0.28 (inactive); as for `O=C1c2ccccc2[C@](Cc2ccccc2I)(C(=O)NCC(F)(F)F)[C@H](c2ccc(CO)cc2)N1Cc1ccccc1Cl`, 1.57 (inactive).

With `CCC[C@@H]1C[C@@]1(CCC)[C@@H](NS(=O)(=O)c1cccc2cccnc12)c1ccc(Cl)cc1`, the z-score was -0.132 (inactive). As to `CCCC[C@@H]1C[C@H]1[C@@H](NC(=O)c1ccco1)c1ccc(-c2ccccc2)cc1`, the z-score was -1.04 (inactive). The same measure, in the same setting: as for `Cc1ccc(S[C@]2(C(=O)NCCCN(C)C)CC(=O)N(Cc3cc(C(F)(F)F)cc(C(F)(F)F)c3)[C@@H]2c2ccc(CO)cc2)cc1`, the figure is -0.106 (inactive); as for `C=C[C@@H](COC(=O)OC(C)(C)C)N(Cc1ccc(OC)cc1)S(=O)(=O)c1ccc(Br)cc1`, 1.74 (inactive); as for `COCCOC(=O)N1C(=O)[C@@]2(c3cc(C#CCC(C(=O)OC)C(=O)OC)ccc31)[C@H](C(=O)N1CCN(c3ncccn3)CC1)[C@H]1C(=O)O[C@H](c3ccccc3)[C@H](c3ccccc3)N1[C@@H]2c1ccccc1OCCO`, -0.174 (inactive).

With `CN1C(=O)C2C=CC(C(O)c3ccccc3)N(N(c3ccccc3)c3ccccc3)C2C1=O` (centres undefined), the z-score was -0.166 (inactive).

For `COc1ccc([Si](C)(C)[C@H]2[C@H](CC(=O)N3Cc4ccccc4C[C@H]3CO)O[C@@]3(C(=O)N(Cc4cccc(N5CCC5=O)c4)c4ccccc43)[C@@H]2C)cc1`, the z-score was -0.919 (inactive). As for `C=CCC(OC(C)=O)[C@@H]1[C@@H](N(Cc2ccc(-c3cccc(C(F)(F)F)c3)o2)C(=O)c2ccc(C)cc2)c2cc(OCCCO)ccc2N1C(=O)Cc1ccc2ccccc2c1` (some centres undefined), the z-score was 0.379 (inactive).
